Assay outcomes: PubChem, Buhrlage Lab, Dana-Farber Cancer Institute and Novartis Institutes for BioMedical Research (Cambridge, Mass)
In the library only some 11% were active in any assay of this set; here they are far more common.
USP17 inh = inhibitors of human USP17 deubiquitinase; Ubiquitin carboxyl-terminal hydrolase 17-like protein 5 (Homo sapiens), A8MUK1; purified USP17, Ub-rhodamine cleavage fluorescence, 3 h; inhibition, % at 50 µM; 6.5% of 47,000 active
OTUD3 block = inhibitors of human OTUD3 deubiquitinase; OTU domain-containing protein 3 (Homo sapiens), Q5T2D3; inhibition, % at 25 µM; 0.7% of 47,000 active; AID 1645858, 2021; purified OTUD3, Ub-rhodamine fluorescence, 2 h
Target sequence (Q5T2D3 whole entry, looked up, the tested form may be a part): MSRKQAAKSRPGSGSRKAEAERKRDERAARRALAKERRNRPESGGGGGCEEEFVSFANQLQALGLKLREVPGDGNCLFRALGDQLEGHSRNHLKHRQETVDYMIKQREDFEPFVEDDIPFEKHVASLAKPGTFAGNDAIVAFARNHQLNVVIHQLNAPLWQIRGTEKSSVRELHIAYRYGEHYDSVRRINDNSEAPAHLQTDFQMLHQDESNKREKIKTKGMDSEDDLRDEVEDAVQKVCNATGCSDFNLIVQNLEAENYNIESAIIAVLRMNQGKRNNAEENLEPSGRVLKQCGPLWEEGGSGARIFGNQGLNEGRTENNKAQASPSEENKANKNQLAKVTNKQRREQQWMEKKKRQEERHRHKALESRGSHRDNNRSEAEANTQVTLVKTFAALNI
USP30 block = inhibitors of human USP30 deubiquitinase; purified USP30, Ub-rhodamine cleavage fluorescence; inhibition, % at 25 µM; Ubiquitin carboxyl-terminal hydrolase 30 (Homo sapiens), Q70CQ3; 5.3% of 47,000 active
USP28 block = inhibitors of human USP28 deubiquitinase; 3% of 47,000 active; purified USP28, Ub-rhodamine cleavage fluorescence, 30 min; inhibition, % at 25 µM; Ubiquitin carboxyl-terminal hydrolase 28 (Homo sapiens), Q96RU2
Hits are given with their value. No stated cut-off is given here; in the data, active means inhibition above about 30%; inactive means the rest.

Results for Cc1ccc(C)c(NS(=O)(=O)c2cc(-c3cnc(C4CC4)o3)ccc2C)c1 ?
USP17 inh: 52; OTUD3 block: inactive; USP30 block: inactive; USP28 block: inactive

How did O=c1ccc(-c2noc(CCC3CCCC3)n2)c[nH]1 do in these assays?
USP17 inh: inactive; OTUD3 block: inactive; USP30 block: inactive; USP28 block: 43

How did O=C(Nc1cc(Cl)ccc1-n1cncn1)c1ccc(S(=O)(=O)N2CCCC2)cc1 do in these assays?
USP17 inh: inactive; OTUD3 block: inactive; USP30 block: 65.6; USP28 block: inactive

Results for CCOc1ncccc1C(=O)Nc1ccc(N2CCOCC2)cc1 ?
USP17 inh: inactive; OTUD3 block: inactive

Results for COc1cc2[nH]c(=O)n(CCC(=O)NCc3ccc(C)o3)c(=O)c2cc1OC ?
USP17 inh: inactive; OTUD3 block: inactive; USP30 block: inactive; USP28 block: inactive

Results for CCSc1ncc2c(=O)n(CC(=O)Nc3cccc(C(F)(F)F)c3)cnc2n1 ?
USP17 inh: inactive; OTUD3 block: inactive; USP30 block: inactive; USP28 block: inactive

Results for COC(=O)c1sccc1NC(=O)COc1ccsc1C(=O)OC ?
USP17 inh: 51.2; OTUD3 block: inactive; USP30 block: inactive; USP28 block: inactive

How did COC(=O)c1sccc1NC(=O)c1cccs1 do in these assays?
USP17 inh: 30.2; OTUD3 block: inactive; USP30 block: inactive; USP28 block: inactive

How did CCOc1ccccc1NC(=O)Cn1c(-c2ccc3c(c2)OCO3)cn(-c2ccc(OC)cc2)c1=O do in these assays?
USP17 inh: 52; OTUD3 block: inactive; USP30 block: inactive; USP28 block: inactive

How did COc1ccccc1CC(=O)N[C@@H](C)c1nc2cc(-c3ccccc3F)ncn2n1 do in these assays?
USP17 inh: inactive; OTUD3 block: inactive; USP30 block: 38.6; USP28 block: inactive

Results for O=C(c1ccncc1)N1CCC(c2c[nH]c3ccccc23)(c2c[nH]c3ccccc23)CC1 ?
USP17 inh: 47; OTUD3 block: inactive; USP30 block: inactive; USP28 block: inactive

What do the screens show for `COC(=O)c1ccc(NC(=O)C(=O)c2cccn2C)cc1`?
USP17 inh: inactive; OTUD3 block: inactive; USP30 block: inactive; USP28 block: inactive

Results for Cc1noc(C)c1COc1cccc(C(=O)Nc2ccccc2)c1 ?
USP17 inh: inactive; OTUD3 block: inactive; USP30 block: inactive; USP28 block: inactive

What do the screens show for `O=C(CCc1cccnc1)N1CCC2(CCN(CCCc3ccccc3)C2)C1` (stereo not drawn)?
USP17 inh: inactive; OTUD3 block: inactive; USP30 block: inactive; USP28 block: inactive

How did Cc1c(OCc2ccccc2)noc1C1CCN(C(=O)CCN)CC1 do in these assays?
USP17 inh: inactive; OTUD3 block: inactive; USP30 block: inactive; USP28 block: 41

Results for Cc1cccc(NC(=O)CCc2c(C)nn3cnnc3c2C)c1C ?
USP17 inh: inactive; OTUD3 block: inactive; USP30 block: inactive; USP28 block: inactive

Results for COc1ccc(C2CC(=O)N(CC(=O)Nc3ccc(NC(C)=O)cc3)c3ccccc3S2)cc1OC (stereo not drawn) ?
USP17 inh: 37; OTUD3 block: inactive

Results for CCOc1cc(N2CCOCC2)c(OCC)cc1NC(=O)c1cc2c(s1)CCC2 ?
USP17 inh: 36; OTUD3 block: inactive; USP30 block: inactive; USP28 block: inactive

What do the screens show for `Cc1nc(-c2ccc(-n3cc(C(=O)Nc4cccc(F)c4)c(C)n3)cc2)no1`?
USP17 inh: 51; OTUD3 block: inactive; USP30 block: inactive; USP28 block: inactive

How did Cc1nc(-c2nc(C)c(Cl)c(=O)[nH]2)cs1 do in these assays?
USP17 inh: inactive; OTUD3 block: inactive; USP30 block: inactive; USP28 block: inactive

How did Cc1[nH]ncc1C(=O)N1CCCC(c2cccc(-n3ccnc3C)n2)C1 (stereo not drawn) do in these assays?
USP17 inh: 40; OTUD3 block: inactive; USP30 block: inactive; USP28 block: inactive

How did O=C(Nc1cccc(Cl)c1Cl)c1ccc(N2CCCC2)nn1 do in these assays?
OTUD3 block: inactive; USP30 block: inactive; USP28 block: inactive

What do the screens show for `COc1ncccc1C(=O)N1CCOCC(Cc2ccc3[nH]ncc3c2)C1` (stereo not drawn)?
USP17 inh: inactive; OTUD3 block: inactive; USP30 block: inactive; USP28 block: inactive

Results for COC(=O)c1ccc(C(=O)OC)c(NC(=O)c2nn(-c3ccccc3)c(=O)cc2OC)c1 ?
USP17 inh: 37; OTUD3 block: inactive; USP30 block: inactive; USP28 block: inactive

What do the screens show for `O=C(Nc1ccc(-c2nnc3n2CCCCC3)cc1)c1ccc2c(c1)OCO2`?
USP17 inh: inactive; OTUD3 block: inactive; USP30 block: inactive; USP28 block: 71

What do the screens show for `COc1ccc(-c2cc3nc([C@H](C)NC(=O)COc4cccc(F)c4)nn3cn2)cc1`?
USP17 inh: inactive; OTUD3 block: inactive; USP30 block: inactive; USP28 block: inactive

What do the screens show for `Cc1ccccc1C(=O)Nc1ccc2cn(C)nc2c1`?
USP17 inh: inactive; OTUD3 block: inactive; USP30 block: inactive; USP28 block: inactive

Results for C[C@@H]1OC2=C(C(=O)c3cccc(O)c3C2=O)[C@H](O)[C@@H]1O ?
USP17 inh: 80.3; OTUD3 block: 67.2; USP30 block: inactive; USP28 block: 71.1

Results for CCOc1ccc2cc3c(nc2c1)OC(=O)N(Cc1ccc(C)o1)C3 ?
USP17 inh: inactive; OTUD3 block: inactive; USP30 block: 53; USP28 block: inactive

What do the screens show for `Cc1ccccc1/C=N/NC(=O)C1CCN(Cc2ccc([N+](=O)[O-])cc2)CC1`?
USP17 inh: inactive; OTUD3 block: inactive; USP30 block: inactive; USP28 block: inactive

How did CCc1cccc(NC(=O)N2CCC3(CC2)COCCN(Cc2ccncc2)C3)c1 do in these assays?
USP17 inh: inactive; OTUD3 block: inactive; USP30 block: inactive; USP28 block: inactive

What do the screens show for `Cc1ccc(C)c(NC(=O)c2c(C)sc3c(=O)n(C(C)C)cnc23)c1`?
USP17 inh: 44; OTUD3 block: inactive; USP30 block: 45; USP28 block: inactive

What do the screens show for `COc1cc(N)c(Cl)cc1C(=O)OCC(=O)c1ccc2c(c1)OCCO2`?
USP17 inh: inactive; OTUD3 block: inactive; USP30 block: inactive; USP28 block: 55

What do the screens show for `CCc1ccc(NC(=O)Cn2cnc3c(nc4n3CCCCC4)c2=O)cc1`?
USP17 inh: inactive; OTUD3 block: inactive; USP30 block: inactive; USP28 block: inactive

Results for COc1cc(C#N)ccc1OCC(=O)Nc1ccccc1Oc1ccccc1 ?
USP17 inh: inactive; OTUD3 block: inactive; USP30 block: inactive; USP28 block: inactive
